Test results: the OligoGym collection
Note: reference of the scale not given here.

These sequences were tested against SHOC2 (assay: pooled miR-30 sensor sort-seq; sequence = guide strand). Conditions: shRNA.
In the case of TTGATCGTATTGTCAACTGAAA, the sensor-assay potency score (higher = more potent) is reported as -1.19.
Work on TATGTGTATAGATCTCTTGGAT yielded a sensor-assay potency score (higher = more potent) of -0.313.
For TTTGTTCTCTTCTAGATCCAAC, the sensor-assay potency score (higher = more potent) was -0.823.
TTGTGAGCTACATCCAGCGTAA was tested, and the sensor-assay potency score (higher = more potent) was 0.0478.
For TATCTAACTATACTACCTCTGT, the sensor-assay potency score (higher = more potent) was -0.264.
TTACTTAATACTTTTGCTCTGG was tested, and the sensor-assay potency score (higher = more potent) was 0.139.
For TATATCTAACTATACTACCTCT, the sensor-assay potency score (higher = more potent) was -0.42.
Sequence TTCTCTTCTAGATCCAACTCTC has a sensor-assay potency score (higher = more potent) of -0.213.
TCCAACTCTCTTAACTTCCTAA was tested, and the sensor-assay potency score (higher = more potent) was -0.798.
In the case of TGAATTTTCACTTAGAGCCAGT, the sensor-assay potency score (higher = more potent) is reported as -0.612.
TTGATTGTGAGCTACATCCAGC showed a sensor-assay potency score (higher = more potent) of -0.412.
TTTGATCGTATTGTCAACTGAA showed a sensor-assay potency score (higher = more potent) of 0.487.

These sequences were tested against SHOX2 in the same assay as above. Conditions: shRNA.
TTTGAAACCAAACCTGCACTCG gave a sensor-assay potency score (higher = more potent) of -0.285.
Sequence TTTATGGAGTTGATTTTCTTGT has a sensor-assay potency score (higher = more potent) of -0.402.
Sequence TTCTATGCAAGAGTCCATCGTT has a sensor-assay potency score (higher = more potent) of 0.114.
With TTTGCGATCTTTCAGCTCCGGG the sensor-assay potency score (higher = more potent) was -1.2.
TTGCGATCTTTCAGCTCCGGGG gave a sensor-assay potency score (higher = more potent) of -1.14.
Sequence TATGAGAACACCTTTATGGAGT has a sensor-assay potency score (higher = more potent) of -0.114.
Work on TTCTTGCTGGTGGTCTTGGCGG yielded a sensor-assay potency score (higher = more potent) of -1.37.
For TTTCTACATTTAGCTCTTCGAT, the sensor-assay potency score (higher = more potent) was -1.28.
TACATTTAGCTCTTCGATTTTG showed a sensor-assay potency score (higher = more potent) of -1.22.
TCCAGGGTGAAATTGGTCCGAC showed a sensor-assay potency score (higher = more potent) of -1.19.
Sequence TTCTACATTTAGCTCTTCGATT has a sensor-assay potency score (higher = more potent) of -0.898.
For TTTTCTTGTTTTCTACATTTAG, the sensor-assay potency score (higher = more potent) was -1.51.
